Source: PubChem BioAssay
The source made the active and inactive calls.

Tests used:
[1] = system: PRMT1 (protein arginine N-methyltransferase 1); test: PRMT1 binders on small-molecule microarrays, primary screen, biochemical, small-molecule microarray, 635 nm fluorescence (AID 1088); settings: small-molecule microarray binding, higher = more signal;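 also: binding of Prmt1 protein to compounds spotted on small-molecule microarray slides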
[2] = yeast growth modulation, basal conditions, primary screen, YJM789 clinical isolate, OD600, 24 h (AID 1089);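 also: growth of clinical yeast isolate S. cerevisiae YJM 789 seeded 1000 cells per well; test concentration not given here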; settings: S. cerevisiae YJM789 growth, higher = more signal, called active from +8 up or from −8 down
[3] = fission yeast growth modulation, primary screen, strain 972, OD600, 24 h, no modulator (AID 1090);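 also: basal condition with compound alone and no growth modifier present; test concentration not given here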; settings: S. pombe 972 growth, higher = more signal, called active from +8 up or from −8 down
[4] = S. cerevisiae growth modulation with rapamycin, primary screen, strain BY4716, OD600, 96 h (AID 1091); settings: higher = more signal, called active from +8 up or from −8 down; also: test concentration not given here
[5] = target: Torsin-1A-interacting protein 2 (Homo sapiens) (UniProt Q8NFQ8); test: LULL1 binders on small-molecule microarray, primary screen, cell lysate, human LULL1 lysate, 635/667 nm fluorescence (AID 1092); settings: hLULL1 lysate binding, 635 nm fluorescence, higher = more signal;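 also: probe is lysate of COS7 cells overexpressing human LULL1; score merges per-feature 667 nm fluorescence with signal-to-noise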
Sequence of Torsin-1A-interacting protein 2 (Homo sapiens) (Q8NFQ8 whole entry, looked up): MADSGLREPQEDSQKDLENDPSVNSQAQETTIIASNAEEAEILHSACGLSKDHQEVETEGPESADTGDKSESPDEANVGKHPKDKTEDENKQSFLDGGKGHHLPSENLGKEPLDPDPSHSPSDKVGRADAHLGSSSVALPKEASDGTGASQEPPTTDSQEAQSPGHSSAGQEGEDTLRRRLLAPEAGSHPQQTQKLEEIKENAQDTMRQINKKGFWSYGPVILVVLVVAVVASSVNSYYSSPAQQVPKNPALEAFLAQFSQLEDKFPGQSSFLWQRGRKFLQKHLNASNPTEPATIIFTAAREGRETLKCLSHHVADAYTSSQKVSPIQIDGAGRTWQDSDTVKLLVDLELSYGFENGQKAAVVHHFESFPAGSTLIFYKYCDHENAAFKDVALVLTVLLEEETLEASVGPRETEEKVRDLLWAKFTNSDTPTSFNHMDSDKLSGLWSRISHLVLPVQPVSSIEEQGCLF

[6] = E. coli growth modulation, two-sided OD650, primary screen, E. coli filamentation project, strain DRC41, 24 h (AID 1093); settings: OD650, 24 h, higher = more signal, called active from +8 up or from −8 down;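 also: MC1000 strain lacking acrAB efflux and sulA so SOS filamentation is blocked; test concentration not given here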
[7] = small-molecule microarray binders of probe aLefty2, primary screen, biochemical, biotinylated probe, 635/667 nm fluorescence (AID 1094); settings: higher = more signal;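 also: score merges spot fluorescence near 667 nm with spot signal-to-noise ratio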
[8] = system: Noggin (protein binding on small-molecule microarray); test: Noggin binders on small-molecule microarray, primary screen, biochemical, 635/667 nm fluorescence (AID 1095); settings: 635 nm fluorescence, higher = more signal;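 also: score merges 667 nm feature fluorescence with signal to noise over triplicate slides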
[9] = target: Neurogenic locus notch homolog protein 3 (Homo sapiens) (UniProt Q9UM47); test: NOTCH3 binders on small-molecule microarray, primary screen, biochemical, 635/667 nm fluorescence (AID 1096); settings: NOTCH3 binding, 635 nm fluorescence, higher = more signal
Sequence of Neurogenic locus notch homolog protein 3 (Homo sapiens) (Q9UM47 whole entry, looked up): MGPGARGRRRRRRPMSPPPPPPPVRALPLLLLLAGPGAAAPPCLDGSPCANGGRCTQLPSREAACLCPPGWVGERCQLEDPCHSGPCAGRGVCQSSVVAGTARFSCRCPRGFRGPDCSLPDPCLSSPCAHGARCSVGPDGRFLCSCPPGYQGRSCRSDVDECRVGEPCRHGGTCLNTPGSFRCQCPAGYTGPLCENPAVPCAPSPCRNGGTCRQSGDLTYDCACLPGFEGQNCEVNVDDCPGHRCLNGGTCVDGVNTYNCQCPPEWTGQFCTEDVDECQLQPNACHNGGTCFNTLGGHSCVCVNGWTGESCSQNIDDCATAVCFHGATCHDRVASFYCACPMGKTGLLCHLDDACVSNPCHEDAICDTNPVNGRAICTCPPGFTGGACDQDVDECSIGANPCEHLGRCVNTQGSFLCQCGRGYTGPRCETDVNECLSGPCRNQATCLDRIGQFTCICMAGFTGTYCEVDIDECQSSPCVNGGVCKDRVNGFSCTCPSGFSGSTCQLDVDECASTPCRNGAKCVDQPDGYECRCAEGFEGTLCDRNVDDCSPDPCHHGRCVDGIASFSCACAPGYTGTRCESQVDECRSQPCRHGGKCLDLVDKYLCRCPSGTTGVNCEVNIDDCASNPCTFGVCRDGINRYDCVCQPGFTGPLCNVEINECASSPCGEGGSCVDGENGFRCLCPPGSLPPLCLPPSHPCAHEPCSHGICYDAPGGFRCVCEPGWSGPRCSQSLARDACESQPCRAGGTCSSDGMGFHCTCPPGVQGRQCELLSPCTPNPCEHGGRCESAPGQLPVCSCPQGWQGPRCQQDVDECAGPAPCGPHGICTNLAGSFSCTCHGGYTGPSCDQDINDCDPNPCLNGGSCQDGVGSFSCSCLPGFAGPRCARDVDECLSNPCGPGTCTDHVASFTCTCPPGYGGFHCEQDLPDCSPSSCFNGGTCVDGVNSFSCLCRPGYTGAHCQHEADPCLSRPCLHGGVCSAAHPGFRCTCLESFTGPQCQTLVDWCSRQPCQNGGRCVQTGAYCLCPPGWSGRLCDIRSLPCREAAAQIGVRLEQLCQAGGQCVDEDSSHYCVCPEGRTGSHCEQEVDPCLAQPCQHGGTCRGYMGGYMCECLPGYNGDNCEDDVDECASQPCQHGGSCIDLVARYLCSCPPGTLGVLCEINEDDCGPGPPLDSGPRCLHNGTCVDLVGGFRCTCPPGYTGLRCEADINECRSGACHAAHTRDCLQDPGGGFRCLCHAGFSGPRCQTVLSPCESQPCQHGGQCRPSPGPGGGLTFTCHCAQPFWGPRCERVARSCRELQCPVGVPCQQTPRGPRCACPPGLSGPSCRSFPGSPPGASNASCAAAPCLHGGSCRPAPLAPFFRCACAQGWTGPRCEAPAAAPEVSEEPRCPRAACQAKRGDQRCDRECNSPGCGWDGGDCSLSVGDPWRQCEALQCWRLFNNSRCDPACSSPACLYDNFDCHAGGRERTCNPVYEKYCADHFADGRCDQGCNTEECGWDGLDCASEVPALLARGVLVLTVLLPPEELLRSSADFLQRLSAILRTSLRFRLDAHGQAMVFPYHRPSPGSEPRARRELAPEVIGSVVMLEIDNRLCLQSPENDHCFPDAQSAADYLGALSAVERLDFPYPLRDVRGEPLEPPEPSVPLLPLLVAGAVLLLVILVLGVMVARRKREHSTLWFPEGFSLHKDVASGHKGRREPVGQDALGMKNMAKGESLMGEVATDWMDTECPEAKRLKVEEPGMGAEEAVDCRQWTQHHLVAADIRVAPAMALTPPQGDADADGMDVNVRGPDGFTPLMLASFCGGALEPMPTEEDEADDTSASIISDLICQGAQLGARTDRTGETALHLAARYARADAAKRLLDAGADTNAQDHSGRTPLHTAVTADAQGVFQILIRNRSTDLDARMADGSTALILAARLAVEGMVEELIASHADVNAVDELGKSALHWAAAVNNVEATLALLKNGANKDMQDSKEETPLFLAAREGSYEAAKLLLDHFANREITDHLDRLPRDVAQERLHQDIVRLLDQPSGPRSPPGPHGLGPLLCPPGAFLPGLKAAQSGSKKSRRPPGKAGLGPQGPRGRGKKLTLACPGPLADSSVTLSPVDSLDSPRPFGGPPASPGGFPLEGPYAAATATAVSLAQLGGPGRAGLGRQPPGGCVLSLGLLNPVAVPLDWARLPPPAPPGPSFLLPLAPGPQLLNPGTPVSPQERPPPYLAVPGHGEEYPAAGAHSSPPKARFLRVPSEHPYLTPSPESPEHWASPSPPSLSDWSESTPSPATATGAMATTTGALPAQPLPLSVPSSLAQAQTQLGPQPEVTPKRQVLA

[10] = small-molecule microarray binders of probe aEGFR, primary screen, biochemical, biotinylated probe, 635/667 nm fluorescence (AID 1097); settings: higher = more signal;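 also: probe is a biotinylated anti-EGFR antibody binding compounds printed on slides; score combines fluorescence near 667 nm and signal to noise of each spot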
[11] = system: Plasmodium falciparum Sir2 (PF13_0152, Sir2A); test: pfSir2 binders on small-molecule microarrays, primary screen, biochemical, small-molecule microarray, 635 nm fluorescence (AID 1098); settings: small-molecule microarray binding, fluorescence 635 nm; higher = more signal;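 also: score merges spot fluorescence intensity with its signal-to-noise ratio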
[12] = small-molecule microarray binders of probe aDKK1, primary screen, biochemical, biotinylated probe, 635/667 nm fluorescence (AID 1099); settings: higher = more signal;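 also: score merges 667nm spot fluorescence with signal to noise across triplicate slides; reference of the scale not given here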
[13] = small-molecule microarray binders of probe aCHRDL2, primary screen, biochemical, biotinylated probe, 635/667 nm fluorescence (AID 1100); settings: higher = more signal
[14] = splicing luciferase reporter signal modulators, primary screen, spliceosome inhibition project, cell-based, HEK293, splice +/- reporter (AID 1101); settings: luminescence, 24 h, higher = more signal, called active from +8 up or from −8 down;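 also: HEK293 cells carrying a splicing-competent luciferase reporter gene; test concentration not given here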
[15] = target: Fibroblast growth factor 10 (Homo sapiens) (UniProt O15520); test: FGF10 binders on small-molecule microarrays, primary screen, biochemical, small-molecule microarray, 635 nm fluorescence (AID 1102); settings: FGF10 binding, fluorescence 635 nm, higher = more signal
Sequence of Fibroblast growth factor 10 (Homo sapiens) (O15520 whole entry, looked up): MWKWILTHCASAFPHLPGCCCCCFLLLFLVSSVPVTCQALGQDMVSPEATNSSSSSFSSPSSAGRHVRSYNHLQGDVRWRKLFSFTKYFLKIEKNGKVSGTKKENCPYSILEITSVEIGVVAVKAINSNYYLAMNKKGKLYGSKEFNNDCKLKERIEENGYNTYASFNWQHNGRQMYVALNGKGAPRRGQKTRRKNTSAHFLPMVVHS

[16] = system: glycogen synthase kinase-3 (GSK3A per assay name; protocol says GSK3B); test: GSK3 binders on small-molecule microarrays, primary screen, biochemical, small-molecule microarray, 635 nm fluorescence, GSK3A (AID 1103); settings: small-molecule microarray binding, fluorescence 635 nm; higher = more signal; also: the record names both GSK3A and GSK3B
[17] = target: Epidermal growth factor receptor (Homo sapiens) (UniProt P00533); test: EGFR binders on small-molecule microarrays, primary screen, biochemical, small-molecule microarray, 635 nm fluorescence (AID 1104); settings: EGFR binding, higher = more signal;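 also: score merges 667 nm emission intensity with spot signal to noise over triplicate slides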
Sequence of Epidermal growth factor receptor (Homo sapiens) (P00533 whole entry, looked up): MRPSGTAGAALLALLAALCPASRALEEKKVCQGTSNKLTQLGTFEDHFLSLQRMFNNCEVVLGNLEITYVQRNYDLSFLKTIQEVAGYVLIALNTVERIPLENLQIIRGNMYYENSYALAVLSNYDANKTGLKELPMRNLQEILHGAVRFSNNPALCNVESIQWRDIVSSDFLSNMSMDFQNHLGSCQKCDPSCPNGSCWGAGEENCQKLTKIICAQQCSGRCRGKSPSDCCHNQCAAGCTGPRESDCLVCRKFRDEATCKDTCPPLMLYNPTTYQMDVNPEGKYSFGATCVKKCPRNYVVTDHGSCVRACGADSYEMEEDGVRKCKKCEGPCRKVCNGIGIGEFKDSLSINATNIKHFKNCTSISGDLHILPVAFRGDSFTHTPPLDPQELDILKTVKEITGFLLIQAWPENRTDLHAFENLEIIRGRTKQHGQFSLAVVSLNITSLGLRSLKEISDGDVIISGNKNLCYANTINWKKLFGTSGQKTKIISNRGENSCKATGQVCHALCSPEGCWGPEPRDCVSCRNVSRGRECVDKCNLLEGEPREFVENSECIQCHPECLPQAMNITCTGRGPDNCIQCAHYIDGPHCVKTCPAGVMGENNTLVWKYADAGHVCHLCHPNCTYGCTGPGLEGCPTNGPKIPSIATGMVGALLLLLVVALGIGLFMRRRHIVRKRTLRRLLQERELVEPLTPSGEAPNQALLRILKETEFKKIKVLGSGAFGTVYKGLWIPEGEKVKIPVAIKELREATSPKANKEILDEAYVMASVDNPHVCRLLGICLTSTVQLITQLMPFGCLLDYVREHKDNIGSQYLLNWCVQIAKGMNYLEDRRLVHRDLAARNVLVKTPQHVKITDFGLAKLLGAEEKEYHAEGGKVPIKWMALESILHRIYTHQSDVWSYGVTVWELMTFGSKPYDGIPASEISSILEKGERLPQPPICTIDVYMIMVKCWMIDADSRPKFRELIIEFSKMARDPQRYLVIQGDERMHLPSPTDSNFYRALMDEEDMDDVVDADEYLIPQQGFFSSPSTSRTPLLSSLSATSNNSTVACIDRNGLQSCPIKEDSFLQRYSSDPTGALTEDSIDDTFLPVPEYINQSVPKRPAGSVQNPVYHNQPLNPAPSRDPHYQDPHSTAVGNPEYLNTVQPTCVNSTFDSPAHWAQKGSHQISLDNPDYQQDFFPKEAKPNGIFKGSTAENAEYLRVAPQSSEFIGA

[18] = target: Follistatin-related protein 3 (Homo sapiens) (UniProt O95633); test: FSTL3 binders on small-molecule microarrays, primary screen, biochemical, small-molecule microarray, 635 nm fluorescence (AID 1105); settings: FSTL3 binding, higher = more signal;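 also: score merges emission near 667 nm and signal to noise per printed spot across three slides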
Sequence of Follistatin-related protein 3 (Homo sapiens) (O95633 whole entry, looked up): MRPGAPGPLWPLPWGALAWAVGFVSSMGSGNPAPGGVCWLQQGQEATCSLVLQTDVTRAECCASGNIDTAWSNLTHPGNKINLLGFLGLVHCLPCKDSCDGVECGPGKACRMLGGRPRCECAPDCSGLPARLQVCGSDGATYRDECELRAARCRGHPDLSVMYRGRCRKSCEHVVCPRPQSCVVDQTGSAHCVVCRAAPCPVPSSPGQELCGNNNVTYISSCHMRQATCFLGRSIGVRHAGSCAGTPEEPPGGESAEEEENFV

[19] = target: Dickkopf-related protein 1 (Homo sapiens) (UniProt O94907); test: DKK1 binders on small-molecule microarrays, primary screen, biochemical, small-molecule microarray, 635 nm fluorescence scan (AID 1106); settings: DKK1 binding, higher = more signal;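 also: score merges emission near 667 nm with signal to noise over three replicate slides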
Sequence of Dickkopf-related protein 1 (Homo sapiens) (O94907 whole entry, looked up): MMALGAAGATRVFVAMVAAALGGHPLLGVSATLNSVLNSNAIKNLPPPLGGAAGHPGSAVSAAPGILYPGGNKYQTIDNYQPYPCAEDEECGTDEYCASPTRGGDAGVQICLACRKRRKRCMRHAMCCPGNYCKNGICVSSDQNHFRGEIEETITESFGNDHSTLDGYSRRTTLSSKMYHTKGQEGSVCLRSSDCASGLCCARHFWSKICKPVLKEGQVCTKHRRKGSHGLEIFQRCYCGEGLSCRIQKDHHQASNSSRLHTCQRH

[20] = system: Inhibin beta A chain (activin A); test: INHBA (activin A) binders on microarrays, primary screen, biochemical, small-molecule microarray, 635 nm fluorescence scan (AID 1107); settings: small-molecule microarray binding, higher = more signal;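 also: mouse activin A protein probed at 4.33 µg/mL on printed slides; score merges bound-protein fluorescence near 667 nm with spot signal-to-noise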

SMILES | composite z-score [1] | z-score [2] | z-score [3] | z-score [4] | composite z-score [5] | z-score [6] | composite z-score [7] | composite z-score [8] | composite z-score [9] | composite z-score [10] | composite z-score [11] | composite z-score [12] | composite z-score [13] | z-score [14] | composite z-score [15] | composite z-score [16] | composite z-score [17] | composite z-score [18] | composite z-score [19] | composite z-score [20]
CC1CC/C=C\[C@H]2OC34C=CCN(Cn5nnc6ccccc65)C(=O)[C@H]3N(CCCCCCO)C(=O)[C@@H]4C2C(=O)O1 (stereo not given in full) | -0.526 | 0.28 (inactive) | -0.0728 (inactive) | 0.105 (inactive) | 2.9 | 0.167 (inactive) | -0.205 | -1.09 | -0.368 | -0.33 | 0.765 | -0.252 | 0.794 | 0.468 (inactive) | -0.835 | -0.759 | -0.951 | -1.23 | -1.36 | -0.306
C=C(COC)C(=O)CC[C@@H](OC(C)=O)c1ccccc1OCCO | 1.34 | -1.89 (inactive) | -3.27 (inactive) | -1.51 (inactive) | 1.76 | 0.732 (inactive) | -0.117 | 1.11 | 0.784 | -0.0382 | 1.29 | -0.232 | 0.313 | 1.34 (inactive) | 1.53 | -0.0163 | -0.0143 | 0.209 | -0.306 | 1.38
COc1cc(CO)cc(I)c1O[C@H]1C=C(C(=O)NCCO)C[C@@H]2O[C@H]12 | 1.56 | 0.111 (inactive) | -6.47 (inactive) | -1.42 (inactive) | 2.63 | -0.0097 (inactive) | 0.17 | 2.32 | 1.07 | 0.0018 | 0.6 | 0.298 | 0.0558 | 1 (inactive) | 1.77 | 1.33 | 0.989 | 1.45 | 1.34 | 0.643
[N-]=[N+]=Nc1ccccc1[C@H]1OC(c2ccc(OCCCO)cc2)=N[C@@]1(Cc1ccccc1)C(=O)NCC(O)CO (stereo not given in full) | 1.02 | -0.858 (inactive) | -1.13 (inactive) | 0.617 (inactive) | 3.52 | 0.824 (inactive) | 0.109 | 0.0821 | 0.206 | -0.0226 | 0.315 | 0.78 | 0.981 | -0.562 (inactive) | -0.0795 | 0.0637 | -0.942 | -0.283 | -0.535 | 0.647
COc1ccccc1CN1C(=O)c2ccccc2[C@](Cc2ccccc2I)(C(=O)NCC(C)C)[C@@H]1c1ccc(CO)cc1 | 1.33 | -0.747 (inactive) | -0.652 (inactive) | 0.0134 (inactive) | 2.11 | 2.2 (inactive) | 0.103 | -0.371 | 0.139 | -0.0721 | 1.66 | 0.736 | 1.01 | 0.0236 (inactive) | -0.0272 | -0.0773 | -1.19 | -0.408 | -1.27 | -0.316
